Among the data in PubChem BioAssay (EPA / NIEHS) are outcome and AC50 values, retold here.

As a reminder, the AC50 is the midpoint of the concentration-response curve, whichever way the signal moves.

Active and inactive are the calls of the source. The calls were made as follows: active = hit-call score of the fitted dose curve at least 0.9, where 1 is the maximum; inactive = score below 0.9.

What all share (conditions): mRNA level, 48 h; actives raise or lower the signal
Read-out in assay [1]: Cytochrome P450 (CYP24A1), CYP24A1 (gene 1591)
As to the kind of experiment: LTEA_HepaRG_CYP24A1: Life Technologies and Expression Analysis (LTEA) Assay for Cytochrome P450 (CYP24A1) using HepaRG (AID 2283478). In a few lines: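 qRT-PCR read-out: CYP24A1 transcript levels normalized to three housekeeping genes, bidirectional curve fits against 0.5% DMSO baseline. Human HepaRG cells treated 48 h with chemicals at eight concentrations from 100 uM in half-log steps.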

Read-out in assay [2]: Cytochrome P450 (CYP1A2), CYP1A2 (gene 1544)
Put plainly: LTEA_HepaRG_CYP1A2: Life Technologies and Expression Analysis (LTEA) Assay for Cytochrome P450 (CYP1A2) using HepaRG (AID 2283479). In a few lines: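 HepaRG, 48 h exposure, top 100 uM, half-log 8-pt, 0.5% DMSO vehicle, duplicates. Readout: TaqMan qRT-PCR of CYP1A2 mRNA, housekeeping-normalized (ACTB/GAPDH/POLR2A). Gain/loss fit relative to DMSO baseline.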

Read-out in assay [3]: cysteine-aspartic acid protease (CASP8), CASP8 (gene 841)
As to the kind of experiment: LTEA_HepaRG_CASP8: Life Technologies and Expression Analysis (LTEA) Assay for cysteine-aspartic acid protease (CASP8) using HepaRG (AID 2283480). In a few lines:
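HepaRG, 48 h exposure, duplicate wells; 8 conc, half-log from 100 uM, 0.5% DMSO. Serum-free induction medium. CASP8 mRNA by TaqMan qRT-PCR, norm. ACTB/GAPDH/POLR2A; gain/loss fitted vs DMSO.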

Read-out in assay [4]: Cytochrome P450 (CYP2B6), CYP2B6 (gene 1555)
Put plainly: LTEA_HepaRG_CYP2B6: Life Technologies and Expression Analysis (LTEA) Assay for Cytochrome P450 (CYP2B6) using HepaRG (AID 2283481). In a few lines: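 Read-out is CYP2B6 mRNA by TaqMan qRT-PCR, normalized to three housekeeping genes and fitted bidirectionally against 0.5% DMSO baseline. Human HepaRG cells received test chemicals for 48 h, top concentration 100 uM, half-log dilutions.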

Read-out in assay [5]: Cytochrome P450 2C19 (Homo sapiens) (UniProt P33261)
As to the kind of experiment: LTEA_HepaRG_CYP2C19: Life Technologies and Expression Analysis (LTEA) Assay for CYP2C19 using HepaRG (AID 2283482). An outline of the steps:
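HepaRG, 48 h chemical exposure, 8-pt half-log series from 100 uM in 0.5% DMSO, duplicates. Readout: CYP2C19 mRNA by TaqMan qRT-PCR, housekeeping-normalized. Bidirectional fit vs DMSO baseline; phenobarbital 1mM as induction control.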

Read-out in assay [6]: CYP2C8 (gene 1558)
Put plainly: LTEA_HepaRG_CYP2C8: Life Technologies and Expression Analysis (LTEA) Assay for CYP2C8 using HepaRG (AID 2283483). An outline of the steps: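 CYP2C8 mRNA induction or loss, by qRT-PCR normalized to ACTB/GAPDH/POLR2A, is read in HepaRG cells after 48 h treatment. Concentrations run from 100 uM down in half-log dilutions, with 0.5% DMSO as vehicle and baseline.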

Read-out in assay [7]: CYP2C9 (gene 1559)
As to the kind of experiment: LTEA_HepaRG_CYP2C9: Life Technologies and Expression Analysis (LTEA) Assay for CYP2C9 using HepaRG (AID 2283484). In a few lines: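 Cells plated 48 h, switched to serum-free induction medium, then treated in duplicate for 48 h at eight concentrations (max 100 uM, 0.5% DMSO). RNA then analysed by qRT-PCR for CYP2C9; curves fitted in both directions relative to DMSO.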

Read-out in assay [8]: CYP2E1 (gene 1571)
Put plainly: LTEA_HepaRG_CYP2E1: Life Technologies and Expression Analysis (LTEA) Assay for CYP2E1 using HepaRG (AID 2283485). An outline of the steps: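 Human liver line HepaRG, plated 48 h, then serum-free induction medium + chemical x 48 h; 8-pt CRC from 100 uM, half-log, 0.5% DMSO, n=2. Readout: CYP2E1 mRNA qRT-PCR vs ACTB/GAPDH/POLR2A; bidirectional fit vs DMSO.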

Read-out in assay [9]: CYP4A11 (gene 1579)
Put plainly: LTEA_HepaRG_CYP4A11: Life Technologies and Expression Analysis (LTEA) Assay for CYP4A11 using HepaRG (AID 2283486). In a few lines:
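CYP4A11 transcript levels were quantified by TaqMan qRT-PCR after HepaRG human liver cells were treated for 48 hours with test chemicals (top 100 uM, half-log dilutions, 0.5% DMSO). Gain or loss of signal was fitted relative to DMSO.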

Read-out in assay [10]: Cytochrome P450 3A4 (Homo sapiens) (UniProt P08684)
As to the kind of experiment: LTEA_HepaRG_CYP3A4: Life Technologies and Expression Analysis (LTEA) Assay for CYP3A4 using HepaRG (AID 2283487). In a few lines: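 HepaRG, 48 h exposure, 8-pt CRC from 100 uM (half-log), 0.5% DMSO, duplicates; serum-free induction medium. Readout: CYP3A4 mRNA, qRT-PCR, ACTB/GAPDH/POLR2A normalization. Bidirectional fit vs DMSO.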

Read-out in assay [11]: DNA damage-inducible transcript 3 (DDIT3), DDIT3 (gene 1649)
Put plainly: LTEA_HepaRG_DDIT3: Life Technologies and Expression Analysis (LTEA) Assay for DNA damage-inducible transcript 3 (DDIT3) using HepaRG (AID 2283488). In a few lines: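 HepaRG plated 48 h, switched to serum-free induction medium, dosed 48 h (100 uM top, half-log, 8 pts, 0.5% DMSO, n=2); RNA isolated; DDIT3 by qRT-PCR; bidirectional curve fit vs DMSO.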

Read-out in assay [12]: Early growth response protein 1 (EGR1) transcription factor, EGR1 (gene 1958)
Put plainly: LTEA_HepaRG_EGR1: Life Technologies and Expression Analysis (LTEA) Assay for Early growth response protein 1 (EGR1) transcription factor using HepaRG (AID 2283490). An outline of the steps:
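Read-out is EGR1 mRNA level by qRT-PCR, normalized to three housekeeping genes and analysed for gain or loss of signal against 0.5% DMSO. Source cells: human HepaRG, treated 48 h at up to 100 uM in half-log dilutions.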

Read-out in assay [13]: Ezrin (EZR), EZR (gene 7430)
Put plainly: LTEA_HepaRG_EZR: Life Technologies and Expression Analysis (LTEA) Assay for Ezrin (EZR) using HepaRG (AID 2283491). An outline of the steps: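 Read-out is EZR transcript level by qRT-PCR, normalized to three housekeeping genes and fitted bidirectionally against the DMSO control. Human HepaRG cells received test chemicals for 48 h at eight half-log concentrations up to 100 uM in 0.5% DMSO.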

Read-out in assay [14]: Cytochrome P450 3A7 (Homo sapiens) (UniProt P24462)
As to the kind of experiment: LTEA_HepaRG_CYP3A7: Life Technologies and Expression Analysis (LTEA) Assay for CYP3A7 using HepaRG (AID 2283492). In a few lines:
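CYP3A7 transcript levels were read by TaqMan qRT-PCR on Fluidigm arrays after 48 h chemical exposure of human HepaRG cells, with housekeeping-gene normalisation. Eight half-log concentrations up to 100 uM in 0.5% DMSO were tested in duplicate.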

Read-out in assay [15]: CYP3A5 (gene 1577)
As to the kind of experiment: LTEA_HepaRG_CYP3A5: Life Technologies and Expression Analysis (LTEA) Assay for CYP3A5 using HepaRG (AID 2283493). An outline of the steps: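 HepaRG plated 48 h, switched to serum-free induction medium, chemicals added 48 h (max 100 uM, half-log, 0.5% DMSO). RNA isolated; CYP3A5 by TaqMan qRT-PCR. Gain/loss vs DMSO.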

Read-out in assay [16]: Fatty Acid-Binding Protein 1 (FABP1), FABP1 (gene 2168)
As to the kind of experiment: LTEA_HepaRG_FABP1: Life Technologies and Expression Analysis (LTEA) Assay for Fatty Acid-Binding Protein 1 (FABP1) using HepaRG (AID 2283494). An outline of the steps: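 HepaRG, 48 h post-plating switched to serum-free induction medium, then dosed 48 h (duplicate, 8 pts, ≤100 uM, 0.5% DMSO). RNA → Fluidigm TaqMan qRT-PCR, FABP1 normed to ACTB/GAPDH/POLR2A. Bidirectional curve fit vs DMSO.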

Read-out in assay [17]: Cytochrome P450 4A22 (Homo sapiens) (UniProt Q5TCH4)
As to the kind of experiment: LTEA_HepaRG_CYP4A22: Life Technologies and Expression Analysis (LTEA) Assay for Cytochrome P450 4A22 (CYP4A22) using HepaRG (AID 2283495). An outline of the steps: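 HepaRG, 48 h post-plating -> serum-free induction medium; dosed 48 h, duplicate, 8 conc. (100 uM top, half-log), 0.5% DMSO. Readout: CYP4A22 mRNA by qRT-PCR, ACTB/GAPDH/POLR2A normalization; gain/loss fit relative to DMSO.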

Read-out in assay [18]: Cytochrome P450 7A1 (Homo sapiens) (UniProt P22680)
As to the kind of experiment: LTEA_HepaRG_CYP7A1: Life Technologies and Expression Analysis (LTEA) Assay for Cytochrome P450 7A1 (CYP7A1) using HepaRG (AID 2283496). In a few lines: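 HepaRG cells plated 48 h, then switched to serum-free induction medium and exposed in duplicate for 48 h to 8-point half-log series from 100 uM in 0.5% DMSO. CYP7A1 mRNA by qRT-PCR (TaqMan), normalized to ACTB/GAPDH/POLR2A; bidirectional fit versus DMSO.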

Read-out in assay [19]: Glutathione S-Transferase (GSTA2), GSTA2 (gene 2939)
Put plainly: LTEA_HepaRG_GSTA2: Life Technologies and Expression Analysis (LTEA) Assay for Glutathione S-Transferase (GSTA2) using HepaRG (AID 2283497). An outline of the steps: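 HepaRG, 48 h dosing, 8-pt half-log CRC from 100 uM, 0.5% DMSO vehicle, n=2; RNA → Fluidigm TaqMan qRT-PCR; GSTA2 vs ACTB/GAPDH/POLR2A; gain/loss fit vs DMSO.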

Read-out in assay [20]: Pro-epidermal growth factor (Homo sapiens) (UniProt P01133)
Put plainly: LTEA_HepaRG_EGF: Life Technologies and Expression Analysis (LTEA) Assay for Epidermal growth factor (EGF) using HepaRG (AID 2283489). In a few lines:
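qRT-PCR readout of EGF transcript after 48 h chemical exposure of HepaRG cells; eight concentrations from 100 uM down in half-log steps, duplicate wells, 0.5% DMSO vehicle. Bidirectional curve fitting against DMSO baseline.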

Sequence of Cytochrome P450 2C19 (Homo sapiens) (P33261 whole entry, looked up): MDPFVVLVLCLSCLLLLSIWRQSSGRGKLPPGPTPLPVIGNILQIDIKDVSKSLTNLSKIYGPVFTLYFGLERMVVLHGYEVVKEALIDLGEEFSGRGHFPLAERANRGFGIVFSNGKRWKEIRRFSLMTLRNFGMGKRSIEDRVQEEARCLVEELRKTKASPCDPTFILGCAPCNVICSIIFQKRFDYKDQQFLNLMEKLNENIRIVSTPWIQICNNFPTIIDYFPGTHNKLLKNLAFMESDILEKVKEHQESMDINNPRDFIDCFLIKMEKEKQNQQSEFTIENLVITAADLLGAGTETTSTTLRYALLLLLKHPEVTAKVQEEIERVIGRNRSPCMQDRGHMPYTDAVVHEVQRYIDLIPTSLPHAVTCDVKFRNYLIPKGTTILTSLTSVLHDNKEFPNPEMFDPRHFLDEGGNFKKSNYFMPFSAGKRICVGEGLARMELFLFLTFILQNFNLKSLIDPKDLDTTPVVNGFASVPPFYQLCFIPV
Sequence of Cytochrome P450 3A4 (Homo sapiens) (P08684 whole entry, looked up): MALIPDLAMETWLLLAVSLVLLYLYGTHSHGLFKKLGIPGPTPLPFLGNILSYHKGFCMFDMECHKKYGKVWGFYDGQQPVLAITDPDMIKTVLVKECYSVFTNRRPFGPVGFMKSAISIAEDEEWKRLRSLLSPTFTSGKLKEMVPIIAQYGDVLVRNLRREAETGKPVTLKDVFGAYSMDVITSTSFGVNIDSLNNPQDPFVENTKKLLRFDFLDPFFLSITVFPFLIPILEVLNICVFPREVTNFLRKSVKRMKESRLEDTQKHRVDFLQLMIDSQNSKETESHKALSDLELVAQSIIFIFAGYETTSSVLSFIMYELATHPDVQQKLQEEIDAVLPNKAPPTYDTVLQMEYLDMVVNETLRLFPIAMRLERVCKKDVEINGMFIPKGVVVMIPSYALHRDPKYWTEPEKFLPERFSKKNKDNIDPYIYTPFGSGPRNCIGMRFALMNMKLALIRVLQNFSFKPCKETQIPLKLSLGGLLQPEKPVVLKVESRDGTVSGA
Sequence of Cytochrome P450 3A7 (Homo sapiens) (P24462 whole entry, looked up): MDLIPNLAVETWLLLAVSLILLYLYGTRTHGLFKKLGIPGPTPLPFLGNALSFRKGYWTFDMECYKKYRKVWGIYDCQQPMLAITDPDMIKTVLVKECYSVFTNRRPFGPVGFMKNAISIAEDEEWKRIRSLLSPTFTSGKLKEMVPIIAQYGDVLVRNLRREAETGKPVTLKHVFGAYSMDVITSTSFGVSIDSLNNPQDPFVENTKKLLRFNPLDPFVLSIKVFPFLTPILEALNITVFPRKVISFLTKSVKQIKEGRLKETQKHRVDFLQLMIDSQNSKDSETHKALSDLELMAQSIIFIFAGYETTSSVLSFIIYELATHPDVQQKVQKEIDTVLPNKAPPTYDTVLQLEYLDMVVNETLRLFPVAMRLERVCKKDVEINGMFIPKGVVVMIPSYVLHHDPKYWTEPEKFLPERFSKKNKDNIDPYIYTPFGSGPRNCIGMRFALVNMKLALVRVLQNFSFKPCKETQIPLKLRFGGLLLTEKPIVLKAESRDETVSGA

`CCCCCCCCCCCCCCCCO`: the call in assay [1], in assay [2], in [3], in assay [5], in assay [6] and in assay [7] was inactive. Also, the result in assay [10], in assay [11], in [12], in assay [14], in assay [15] and in assay [16] was inactive. Further, the result in assay [17] and in assay [19] was inactive. The concentration at half-maximal activity (AC50) in assay [4] is 13.1 µM (active); in [8], 50 µM (active); in [9] it was 16.8 µM (active); in [13], 102 nM (active); in assay [18], 50 µM (active).

Turning to `Cc1ccc(C(C)(C)C)c(O)c1`, the compound was called inactive in assay [1], in [3], in assay [4], in assay [5], in [6] and in assay [7]. Also, the compound was classed as inactive in [8], in assay [10], in [11], in [20], in assay [12] and in assay [13]. Further, the compound was classed as inactive in assay [14], in assay [15], in assay [16], in assay [18] and in assay [19]. In assay [2], the AC50 is 25.6 µM (active).

As to `Oc1ccc(O)cc1`, the call in assay [1], in assay [3], in assay [4], in assay [5], in assay [6] and in assay [7] was inactive. The outcome in [8], in assay [10], in [11], in assay [20], in assay [12] and in [13] was inactive. For the same compound, the outcome in [14], in [15], in assay [16], in assay [17], in assay [18] and in [19] was inactive. Further, the concentration at half-maximal activity (AC50) in assay [2] is 50 µM (active).

Consider `O=Cc1ccccc1C=O`, for which the call in assay [1], in [3], in [5], in assay [6], in assay [7] and in [8] was inactive. Besides, the compound was called inactive in assay [9], in assay [10], in assay [11], in assay [20], in assay [12] and in assay [13]. Also, the call in [14], in assay [15], in assay [16], in assay [17], in [18] and in assay [19] was inactive. In addition, the AC50 in [2] is 7.32 µM (active); in assay [4], 23.3 µM (active).
